# Laboratory results reported in the supplement of paper PMC4022240.
# ± gives the standard deviation.
# T1: HaloTag-ATRX ADD domain (163-292)
# T1 chain: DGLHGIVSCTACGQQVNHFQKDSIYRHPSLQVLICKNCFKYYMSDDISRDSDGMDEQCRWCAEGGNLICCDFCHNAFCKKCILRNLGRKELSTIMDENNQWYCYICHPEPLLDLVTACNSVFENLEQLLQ
# Experiments:
# Test in all cases: peptide microarray binding signal (635 nm), min-max normalized on array (fraction of array maximum); higher = stronger binding
# [1] = target: T1, HaloTag-ATRX ADD domain (163-292)
# Outline: (§1)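 Arrays carried histone 13-mer peptide–cellulose conjugates printed in triplicate on nitrocellulose alongside a Cy3 tracer. After overnight blocking at 4°C, they were incubated for 1 h at 4°C with biotin-labelled HaloTag reader fusions (10 nM to 1 μM) plus streptavidin-Alexa Fluor 647, or with rabbit histone antibodies (1:10,000 to 1:2,000) plus anti-rabbit Alexa 647. Scanning on an Axon GenePix 4000B used 635 nm for signal and 532 nm for misprints. The binding signal reported is each triplicate's mean spot intensity after per-library min-max scaling.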
# [2] = target: HaloTag-ING2 PHD (mouse Ing2 200-280)
# Outline: as §1
# [3] = target: anti-H3K4me3 antibody ab8580
# Outline: as §1
# [4] = target: anti-H3K9me3 antibody ab8898
# Outline: as §1
# [5] = peptide region: H4 8-19, peptide modifications: H4K16ac, binder concentration: 1:2,000 dilution
# [6] = peptide region: H4 8-19, peptide modifications: H4K16ac, binder concentration: 1:10,000 dilution
# [7] = peptide region: H4 8-19, peptide modifications: H4K8ac, binder concentration: 1:2,000 dilution
# [8] = peptide region: H4 8-19, peptide modifications: H4K8ac, binder concentration: 1:10,000 dilution
# [9] = peptide region: H4 16-28, peptide modifications: H4R19cit H4K20ac, binder concentration: 1:2,000 dilution
# [10] = peptide region: H4 16-28, peptide modifications: H4R19cit H4K20ac, binder concentration: 1:10,000 dilution
# [11] = peptide region: H4 16-28, peptide modifications: H4R19me1, binder concentration: 1:2,000 dilution
# [12] = peptide region: H4 16-28, peptide modifications: H4K20me1, binder concentration: 1:2,000 dilution
# [13] = peptide region: H4 8-19, peptide modifications: H4R17cit, binder concentration: 1:2,000 dilution
# [14] = peptide region: H4 8-19, peptide modifications: H4R17cit, binder concentration: 1:10,000 dilution
# [15] = peptide region: H4 16-28, peptide modifications: H4K20ac, binder concentration: 1:2,000 dilution
# [16] = peptide region: H4 8-19, peptide modifications: H4R17me2a, binder concentration: 1:2,000 dilution
# [17] = peptide region: H4 8-19, peptide modifications: H4R17me2a, binder concentration: 1:10,000 dilution
# [18] = peptide region: H4 8-19, peptide modifications: H4K8ac H4K16ac, binder concentration: 1:2,000 dilution
# [19] = peptide region: H4 8-19, peptide modifications: H4K8ac H4K16ac, binder concentration: 1:10,000 dilution
# [20] = peptide region: H4 8-19, peptide modifications: H4K16ac H4R17me1, binder concentration: 1:2,000 dilution
# [21] = peptide region: H4 16-28, peptide modifications: H4R19cit H4K20me2, binder concentration: 1:2,000 dilution
# [22] = peptide region: H4 16-28, peptide modifications: H4R19cit H4K20me2, binder concentration: 1:10,000 dilution
binder,measurement,setting,value
KGLGKGGAKRHRK [H4 8-19 K G L G K G G A Kac R H R K],peptide microarray binding signal,"[1]; peptide region: H4 8-19, peptide modifications: H4K16ac, binder concentration: 50 nM",0.00483 ± 0.00015
same,peptide microarray binding signal,"[1]; peptide region: H4 8-19, peptide modifications: H4K16ac, binder concentration: 500 nM",0.0126 ± 0.00055
same,peptide microarray binding signal,"[2]; peptide region: H4 8-19, peptide modifications: H4K16ac, binder concentration: 10 nM",0.00388 ± 8.9e-05
same,peptide microarray binding signal,"[2]; peptide region: H4 8-19, peptide modifications: H4K16ac, binder concentration: 100 nM",0.0106 ± 0.0026
same,peptide microarray binding signal,[3]; [5],0.00238 ± 0.00047
same,peptide microarray binding signal,[3]; [6],0.002 ± 4.9e-05
same,peptide microarray binding signal,[4]; [5],0.00181 ± 6e-05
same,peptide microarray binding signal,[4]; [6],0.00127 ± 3.4e-05
KGLGKGGAKRHRK [H4 8-19 Kac G L G K G G A K R H R K],peptide microarray binding signal,"[1]; peptide region: H4 8-19, peptide modifications: H4K8ac, binder concentration: 50 nM",0.00652 ± 0.00063
same,peptide microarray binding signal,"[1]; peptide region: H4 8-19, peptide modifications: H4K8ac, binder concentration: 500 nM",0.0191 ± 0.0048
same,peptide microarray binding signal,"[2]; peptide region: H4 8-19, peptide modifications: H4K8ac, binder concentration: 10 nM",0.004 ± 0.00025
same,peptide microarray binding signal,"[2]; peptide region: H4 8-19, peptide modifications: H4K8ac, binder concentration: 100 nM",0.0126 ± 0.0039
same,peptide microarray binding signal,[3]; [7],0.000849 ± 0.00016
same,peptide microarray binding signal,[3]; [8],0.001712 ± 1.6e-05
same,peptide microarray binding signal,[4]; [7],0.000876 ± 7e-05
same,peptide microarray binding signal,[4]; [8],0.00121 ± 2.4e-05
KRHRKVLRDNIQG [H4 16-28 K R H Rcit Kac V L R D N I Q G],peptide microarray binding signal,"[1]; peptide region: H4 16-28, peptide modifications: H4R19cit H4K20ac, binder concentration: 50 nM",0.00511 ± 4.9e-05
same,peptide microarray binding signal,"[1]; peptide region: H4 16-28, peptide modifications: H4R19cit H4K20ac, binder concentration: 500 nM",0.00829 ± 0.00052
same,peptide microarray binding signal,"[2]; peptide region: H4 16-28, peptide modifications: H4R19cit H4K20ac, binder concentration: 10 nM",0.00633 ± 0.0001
same,peptide microarray binding signal,"[2]; peptide region: H4 16-28, peptide modifications: H4R19cit H4K20ac, binder concentration: 100 nM",0.0106 ± 0.00059
same,peptide microarray binding signal,[3]; [9],0.000736 ± 6.2e-05
same,peptide microarray binding signal,[3]; [10],0.00137 ± 1.3e-05
same,peptide microarray binding signal,[4]; [9],0.0004832 ± 4.6e-06
same,peptide microarray binding signal,[4]; [10],0.00196 ± 3.7e-05
KRHRKVLRDNIQG [H4 16-28 K R H Rme K V L R D N I Q G],peptide microarray binding signal,"[1]; peptide region: H4 16-28, peptide modifications: H4R19me1, binder concentration: 500 nM",9.52e-05 ± 1e-06
same,peptide microarray binding signal,"[2]; peptide region: H4 16-28, peptide modifications: H4R19me1, binder concentration: 100 nM",0.000425 ± 4.9e-06
same,peptide microarray binding signal,[3]; [11],0.000113 ± 2.2e-06
same,peptide microarray binding signal,[4]; [11],1.51e-05 ± 1.7e-07
KRHRKVLRDNIQG [H4 16-28 K R H R Kme V L R D N I Q G],peptide microarray binding signal,"[1]; peptide region: H4 16-28, peptide modifications: H4K20me1, binder concentration: 500 nM",0.000143
same,peptide microarray binding signal,"[2]; peptide region: H4 16-28, peptide modifications: H4K20me1, binder concentration: 100 nM",0.000283
same,peptide microarray binding signal,[3]; [12],7.55e-05 ± 8.5e-07
same,peptide microarray binding signal,[4]; [12],4.53e-05
KGLGKGGAKRHRK [H4 8-19 K G L G K G G A K Rcit H R K],peptide microarray binding signal,"[1]; peptide region: H4 8-19, peptide modifications: H4R17cit, binder concentration: 50 nM",0.0003448 ± 3.2e-06
same,peptide microarray binding signal,"[1]; peptide region: H4 8-19, peptide modifications: H4R17cit, binder concentration: 500 nM",0.000381 ± 4e-06
same,peptide microarray binding signal,"[2]; peptide region: H4 8-19, peptide modifications: H4R17cit, binder concentration: 10 nM",0.00191 ± 4e-05
same,peptide microarray binding signal,"[2]; peptide region: H4 8-19, peptide modifications: H4R17cit, binder concentration: 100 nM",0.000354 ± 4.1e-06
same,peptide microarray binding signal,[3]; [13],7.55e-05 ± 8.5e-07
same,peptide microarray binding signal,[3]; [14],0.000685 ± 1.5e-05
same,peptide microarray binding signal,[4]; [13],3.02e-05 ± 3.4e-07
same,peptide microarray binding signal,[4]; [14],0
KRHRKVLRDNIQG [H4 16-28 K R H R Kac V L R D N I Q G],peptide microarray binding signal,"[1]; peptide region: H4 16-28, peptide modifications: H4K20ac, binder concentration: 500 nM",0.000524 ± 1.1e-05
same,peptide microarray binding signal,"[2]; peptide region: H4 16-28, peptide modifications: H4K20ac, binder concentration: 100 nM",0.000354 ± 4.1e-06
same,peptide microarray binding signal,[3]; [15],0.000529 ± 9.8e-05
same,peptide microarray binding signal,[4]; [15],3.02e-05 ± 3.4e-07
KGLGKGGAKRHRK [H4 8-19 K G L G K G G A K Rme2a H R K],peptide microarray binding signal,"[1]; peptide region: H4 8-19, peptide modifications: H4R17me2a, binder concentration: 50 nM",0.00395 ± 0.00035
same,peptide microarray binding signal,"[1]; peptide region: H4 8-19, peptide modifications: H4R17me2a, binder concentration: 500 nM",0.00957 ± 0.00096
same,peptide microarray binding signal,"[2]; peptide region: H4 8-19, peptide modifications: H4R17me2a, binder concentration: 10 nM",0.00358 ± 3.8e-05
same,peptide microarray binding signal,"[2]; peptide region: H4 8-19, peptide modifications: H4R17me2a, binder concentration: 100 nM",0.0085 ± 0.00064
same,peptide microarray binding signal,[3]; [16],0.00051 ± 1.5e-05
same,peptide microarray binding signal,[3]; [17],0.000913 ± 1.6e-05
same,peptide microarray binding signal,[4]; [16],0.000483 ± 1.7e-05
same,peptide microarray binding signal,[4]; [17],0.00208 ± 0.00045
KGLGKGGAKRHRK [H4 8-19 Kac G L G K G G A Kac R H R K],peptide microarray binding signal,"[1]; peptide region: H4 8-19, peptide modifications: H4K8ac H4K16ac, binder concentration: 50 nM",0.000439 ± 1.5e-05
same,peptide microarray binding signal,"[1]; peptide region: H4 8-19, peptide modifications: H4K8ac H4K16ac, binder concentration: 500 nM",9.52e-05 ± 1e-06
same,peptide microarray binding signal,"[2]; peptide region: H4 8-19, peptide modifications: H4K8ac H4K16ac, binder concentration: 10 nM",0.0043 ± 0.0012
same,peptide microarray binding signal,"[2]; peptide region: H4 8-19, peptide modifications: H4K8ac H4K16ac, binder concentration: 100 nM",0.000283
same,peptide microarray binding signal,[3]; [18],0.000113
same,peptide microarray binding signal,[3]; [19],0.00143 ± 0.00034
same,peptide microarray binding signal,[4]; [18],4.53e-05
same,peptide microarray binding signal,[4]; [19],5.77e-05 ± 6.6e-07
KGLGKGGAKRHRK [H4 8-19 K G L G K G G A Kac Rme H R K],peptide microarray binding signal,"[1]; peptide region: H4 8-19, peptide modifications: H4K16ac H4R17me1, binder concentration: 500 nM",0.000143 ± 2.7e-06
same,peptide microarray binding signal,"[2]; peptide region: H4 8-19, peptide modifications: H4K16ac H4R17me1, binder concentration: 100 nM",0.000425 ± 4.9e-06
same,peptide microarray binding signal,[3]; [20],7.55e-05 ± 8.5e-07
same,peptide microarray binding signal,[4]; [20],3.02e-05 ± 3.4e-07
KRHRKVLRDNIQG [H4 16-28 K R H Rcit Kme2 V L R D N I Q G],peptide microarray binding signal,"[1]; peptide region: H4 16-28, peptide modifications: H4R19cit H4K20me2, binder concentration: 50 nM",0.00351 ± 7.6e-05
same,peptide microarray binding signal,"[1]; peptide region: H4 16-28, peptide modifications: H4R19cit H4K20me2, binder concentration: 500 nM",0.007572 ± 7.1e-05
same,peptide microarray binding signal,"[2]; peptide region: H4 16-28, peptide modifications: H4R19cit H4K20me2, binder concentration: 10 nM",0.00812 ± 0.00016
same,peptide microarray binding signal,"[2]; peptide region: H4 16-28, peptide modifications: H4R19cit H4K20me2, binder concentration: 100 nM",0.0181 ± 0.00075
same,peptide microarray binding signal,[3]; [21],0.0008306 ± 7.4e-06
same,peptide microarray binding signal,[3]; [22],0.0016
same,peptide microarray binding signal,[4]; [21],0.000483 ± 9.2e-06
same,peptide microarray binding signal,[4]; [22],0.001211 ± 1.2e-05
